This note sets out measurements from PubChem BioAssay (NCATS).

Values joined by “and” are separate entries in the source; they are usually repeats but may differ in a detail not shown here. Identical values can stand only once. Inconclusive results are not listed. Active and inactive are the calls of the source. Unless noted, calls follow the shape of the full dose curve.

Thyroid hormone receptor beta (Homo sapiens), sequence (P10828 whole entry, looked up): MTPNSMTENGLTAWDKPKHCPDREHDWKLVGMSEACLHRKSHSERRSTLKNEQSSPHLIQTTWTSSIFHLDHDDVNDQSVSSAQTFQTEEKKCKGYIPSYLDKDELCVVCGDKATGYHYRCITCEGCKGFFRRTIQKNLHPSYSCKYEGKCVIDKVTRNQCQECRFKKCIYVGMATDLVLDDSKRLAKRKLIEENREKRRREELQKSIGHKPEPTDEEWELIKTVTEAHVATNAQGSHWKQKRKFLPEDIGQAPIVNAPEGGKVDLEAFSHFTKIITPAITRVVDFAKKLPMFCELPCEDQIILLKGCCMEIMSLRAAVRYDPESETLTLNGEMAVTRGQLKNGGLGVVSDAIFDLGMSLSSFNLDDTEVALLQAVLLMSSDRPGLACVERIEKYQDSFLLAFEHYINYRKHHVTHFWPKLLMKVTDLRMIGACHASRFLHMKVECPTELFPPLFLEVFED

Tested on in the first experiment: not listed separately
Nature of the experiment: qHTS assay for small molecule agonists of retinoid X receptor alpha signaling (AID 588544). Also: potency is read from the fitted curve at half-maximal effect.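 As to activation: 0% = DMSO basal wells and 100% = reference agonist.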 The settings on record: HEK293T RXRa-UAS-bla, beta-lactamase reporter, 18 h; 530 nm emission. In general terms: qHTS replaces the single test concentration by a dilution series.
Regarding `CCCC(=O)c1cc(O)c(O)cc1O`, the max response was found to be 11.4%.
Still for that read-out and setting: to `CC(C)C(C)(C)C(C)(C)C(C)(C)S` belongs -6.07% and -23.3%; to `Cc1cc(C(C)(C)C)c(O)c(C(C)(C)C)c1`, -14.9%; to `COC(=O)c1c(Cl)c(Cl)c(C(=O)OC)c(Cl)c1Cl`, -4.07%.
Regarding `O=C(Oc1ccccc1)c1cccc(C(=O)Oc2ccccc2)c1`, the max response is 15.8%.
On the same count and under the same terms, to `Nc1cccc2c(N)cccc12` belongs 9.18%; to `COc1cc(C=O)ccc1O`, -4.86%; to `OCc1c[nH]c2ccccc12`, 1.88%.
On to `O=C(c1ccccc1)c1ccccc1`, for which the max response was -13.1% and -5.43%.
Same read-out and setting: for `CN1C(=O)c2ccccc2C1=O` the value was -17.2%; for `CCCCCCCCCCCCCCCC[n+]1ccccc1`, 3.2%.
Take `OCCOCCN1CCN(C(c2ccccc2)c2ccc(Cl)cc2)CC1` (stereo not given): the max response came to 11.6%.
On to `Cc1ncc(CO)c(CO)c1O`, for which the max response is -11.9%.
On the same count and under the same terms, for `CCCCC(CC)COC(=O)c1ccccc1C(=O)O` (stereo not given) the value was 0.375% and 2.79%; for `c1ccc2occc2c1`, -16.2%; for `Cc1ccc(O)cc1`, -3.32%.
The same measure, in the same setting: for `Brc1ccccc1-c1ccccc1` the value was 10.3%; for `C1=CC2C3C=CC(C3)C2C1` (stereo not given), 15.9%; for `Nc1ccc(O)cc1`, 21.6%.

The next experiment deals with Retinoic acid receptor RXR-alpha (Homo sapiens) (UniProt P19793). Described as above. The settings on record: HEK293T RXRa-UAS-bla, beta-lactamase reporter, 18 h; series mostly up to 76.7 µM; activation: at the top concentration.
Retinoic acid receptor RXR-alpha (Homo sapiens), sequence (P19793 whole entry, looked up): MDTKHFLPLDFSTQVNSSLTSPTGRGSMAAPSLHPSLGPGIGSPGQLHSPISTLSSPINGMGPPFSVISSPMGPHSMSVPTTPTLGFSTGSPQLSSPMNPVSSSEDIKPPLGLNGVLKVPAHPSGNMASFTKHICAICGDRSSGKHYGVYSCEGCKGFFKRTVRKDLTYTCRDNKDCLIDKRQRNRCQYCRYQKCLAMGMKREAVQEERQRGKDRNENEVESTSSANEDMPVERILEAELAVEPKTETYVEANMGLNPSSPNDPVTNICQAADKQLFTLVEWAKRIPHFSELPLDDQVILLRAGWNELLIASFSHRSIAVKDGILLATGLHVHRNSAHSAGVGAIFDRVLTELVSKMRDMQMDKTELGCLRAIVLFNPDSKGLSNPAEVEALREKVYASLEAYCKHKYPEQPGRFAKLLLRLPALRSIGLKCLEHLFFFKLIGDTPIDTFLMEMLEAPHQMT
As for `CCCC(=O)c1cc(O)c(O)cc1O`, the “activation” value was 3.05% (inactive).
On to `CC(C)C(C)(C)C(C)(C)C(C)(C)S`, for which the Potency entry is “inactive”.
Take `Cc1cc(C(C)(C)C)c(O)c(C(C)(C)C)c1`: the Potency was 17.8 µM (active).
For `COC(=O)c1c(Cl)c(Cl)c(C(=O)OC)c(Cl)c1Cl`, the “activation” value is -8.97% (inactive).
On the same count and under the same terms, for `O=C(Oc1ccccc1)c1cccc(C(=O)Oc2ccccc2)c1` the value was -23% (inactive).
Same read-out and setting: for `Nc1cccc2c(N)cccc12` the value was 0.799% (inactive).
Regarding `COc1cc(C=O)ccc1O`, the “activation” value is -9.66% (inactive).
Regarding `OCc1c[nH]c2ccccc12`, the “activation” value was -11.4% (inactive).
For the molecule `O=C(c1ccccc1)c1ccccc1`, the Potency entry was “inactive”.
For the molecule `CN1C(=O)c2ccccc2C1=O`, the “activation” value was 21% (inactive).
On to `CCCCCCCCCCCCCCCC[n+]1ccccc1`, for which the “activation” value was -7.41% (inactive).
As to `OCCOCCN1CCN(C(c2ccccc2)c2ccc(Cl)cc2)CC1` (stereo not given), the “activation” value was -23% (inactive).
The same measure, in the same setting: to `Cc1ncc(CO)c(CO)c1O` belongs 8.65% (inactive).
As for `CCCCC(CC)COC(=O)c1ccccc1C(=O)O` (stereo not given), the Potency result is “inactive”.
Consider `c1ccc2occc2c1`, for which the “activation” value is 6.27% (inactive).
With `Cc1ccc(O)cc1`, the “activation” value was 1.81% (inactive).
The same measure, in the same setting: to `Brc1ccccc1-c1ccccc1` belongs -2.3% (inactive).
Same read-out and setting: for `C1=CC2C3C=CC(C3)C2C1` (stereo not given) the value was -2.65% (inactive); for `Nc1ccc(O)cc1`, -12.3% (inactive).

In the next experiment the target is Thyroid hormone receptor beta (Homo sapiens) (UniProt P10828). Nature of the experiment: qHTS assay for small molecule agonists of thyroid hormone receptor beta signaling (AID 588545). The note with it: TR-UAS-bla GripTite HEK 293, beta-lactamase ratio, agonist mode, 18 h, percent of T3 response, DMSO as zero; series mostly up to 76.7 µM; activation: at the top concentration. An outline of the steps:
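HEK 293 TR-UAS-bla; agonist mode; 18 hrs, 37 C; CCF4, ex 405/em 460 and 530 nm; norm. T3 10 nM = 100%, DMSO = 0%; Hill fit → EC50, efficacy.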
With `CCCC(=O)c1cc(O)c(O)cc1O`, the “activation” value is -14.6% (inactive).
On to `O=C(NO)c1ccccc1`, for which the “activation” value was -50.6% (inactive).
For `Cc1cc(C(C)(C)C)c(O)c(C(C)(C)C)c1`, the result was inactive.
Consider `CCCCCCCCCCCC[N+](C)(C)Cc1ccccc1`, for which the “activation” value is -8.06% (inactive).
Take `COC(=O)c1c(Cl)c(Cl)c(C(=O)OC)c(Cl)c1Cl`: the “activation” value was 1.47% (inactive).
For `CC(C)(C)c1ccc(O)c(O)c1`, the “activation” value is -4.48% (inactive).
The same measure, in the same setting: to `O=C(Oc1ccccc1)c1cccc(C(=O)Oc2ccccc2)c1` belongs 7.18% (inactive).
As to `Nc1cccc2c(N)cccc12`, the outcome was inactive.
On the same count and under the same terms, for `CC(C)(c1ccc(O)cc1)c1ccc(O)cc1` the value was “inactive”.
For `COc1cc(C=O)ccc1O`, the “activation” value was -20.1% (inactive).
On the same count and under the same terms, for `OCc1c[nH]c2ccccc12` the value was 2.19% (inactive); for `CC(=O)OC/C=C(C)/C=C/C=C(C)/C=C/C1=C(C)CCCC1(C)C`, -1.83% (inactive).
In the case of `O=C(Oc1ccccc1)c1ccccc1O`, the outcome was inactive.
Turning to `CN1C(=O)c2ccccc2C1=O`, the “activation” value is -0.366% (inactive).
The same measure, in the same setting: to `OCCOCCN1CCN(C(c2ccccc2)c2ccc(Cl)cc2)CC1` (stereo not given) belongs -9.52% (inactive).
As for `CCCCC(CC)COC(=O)c1ccccc1C(=O)O` (stereo not given), the outcome was inactive.
Take `O=C(Nc1ccc(Cl)cc1)Nc1ccc(Cl)c(Cl)c1`: the “activation” value is 0% (inactive).
Regarding `c1ccc2occc2c1`, the outcome was inactive.
Take `Cc1ccc(O)cc1`: the “activation” value is -26.8% (inactive).
`Brc1ccccc1-c1ccccc1`: the “activation” value is -5.51% (inactive).
With `C1=CC2C3C=CC(C3)C2C1` (stereo not given), the “activation” value was -5.32% (inactive).

Tested on in another experiment: not listed separately
Briefly: qHTS assay for small molecule antagonists of retinoid X receptor alpha signaling (AID 588546; active = well fitted inhibition curve with a large enough effect in the signal ratio, with a control signal flat, not every such curve was filed as active; the % refers to the signal ratio; also: potency is read from the fitted curve at half-maximal effect;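 as to max response: cells stimulated with 9-cis-retinoic acid as agonist; % is scaled to controls: 0 for no effect and ±100 for the full control effect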). The note with it: HEK293T RXRa-UAS-bla, beta-lactamase ratio, antagonist mode; measured here: W530 green channel, cytotoxicity proxy. An outline of the steps:
(§1)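 Beta-lactamase reporter inhibition, read as CCF4 fluorescence ratio (ex 405, em 460/530 nm) after 2 h at RT. HEK293T UAS-bla cells, 2500/well, were stimulated with 9-cis-RA at 500 or 100 nM final alongside test compound for 18 h at 37 C.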
As for `CCCC(=O)c1cc(O)c(O)cc1O`, the max response was found to be 4.85%.
With `CC(C)C(C)(C)C(C)(C)C(C)(C)S`, the max response is -12% and -14.7%.
On the same count and under the same terms, to `Oc1ccccc1` belongs -7.3% and -10.8% and -13%; to `O=C(NO)c1ccccc1`, -10.6%; to `COC(=O)c1c(Cl)c(Cl)c(C(=O)OC)c(Cl)c1Cl`, -11.5%.
On the same count and under the same terms, to `CC(C)(C)c1ccc(O)c(O)c1` belongs 3.05% and -10.4%; to `O=C(Oc1ccccc1)c1cccc(C(=O)Oc2ccccc2)c1`, 0.814%; to `Nc1cccc2c(N)cccc12`, 0.949% and -3.88%.
Still for that read-out and setting: for `CC(C)(c1ccc(O)cc1)c1ccc(O)cc1` the value was -4.03% and -11.6%; for `COc1cc(C=O)ccc1O`, -4.04% and -15.4%.
With `OCc1c[nH]c2ccccc12`, the max response was 2.29%.
In the case of `O=C(c1ccccc1)c1ccccc1`, the max response was -0.815% and -2.27%.
Still for that read-out and setting: for `CC(=O)OC/C=C(C)/C=C/C=C(C)/C=C/C1=C(C)CCCC1(C)C` the value was 10.5%.
Still for that read-out and setting: to `O=C(Oc1ccccc1)c1ccccc1O` belongs 8.83% and -6.1%; to `CCN(CC)CCOc1ccc(/C(=C(\Cl)c2ccccc2)c2ccccc2)cc1`, -2.07%; to `CCCCCCCCCCCCCCCC[n+]1ccccc1`, 11.3%.
The same measure, in the same setting: to `OCCOCCN1CCN(C(c2ccccc2)c2ccc(Cl)cc2)CC1` (stereo not given) belongs 2.38%; to `Cc1ncc(CO)c(CO)c1O`, -0.0047%; to `CCCCC(CC)COC(=O)c1ccccc1C(=O)O` (stereo not given), -0.199% and -12.8%.
Take `c1ccc2occc2c1`: the max response is -13.5% and -7.35%.
On the same count and under the same terms, to `Cc1ccc(O)cc1` belongs -4.07%; to `Brc1ccccc1-c1ccccc1`, 1.21%.
Take `Nc1ccc(O)cc1`: the max response was -3.95%.

The next experiment concerns the target Retinoic acid receptor RXR-alpha (Homo sapiens) (UniProt P19793). Described as above. The note with it: HEK293T RXRa-UAS-bla, beta-lactamase ratio, antagonist mode. The method, boiled down: as §1
Consider `CCCC(=O)c1cc(O)c(O)cc1O`, for which the max response is 15.9% (inactive).
Still for that read-out and setting: to `CC(C)C(C)(C)C(C)(C)C(C)(C)S` belongs 11.7% (inactive) and -0.658% (inactive).
With `Oc1ccccc1`, the max response is 17.6% (inactive) and -10.1% (inactive) and 2.32% (inactive).
Still for that read-out and setting: for `O=C(NO)c1ccccc1` the value was -9.23% (inactive).
On to `COC(=O)c1c(Cl)c(Cl)c(C(=O)OC)c(Cl)c1Cl`, for which the max response is 4.25% (inactive).
`CC(C)(C)c1ccc(O)c(O)c1`: the max response is -35.8% (inactive) and -24.1% (inactive).
Turning to `O=C(Oc1ccccc1)c1cccc(C(=O)Oc2ccccc2)c1`, the max response is -33.4% (inactive).
On the same count and under the same terms, to `Nc1cccc2c(N)cccc12` belongs -3.27% (inactive) and -4.14% (inactive); to `CC(C)(c1ccc(O)cc1)c1ccc(O)cc1`, -28% (inactive) and 10.2% (inactive); to `COc1cc(C=O)ccc1O`, 30% (inactive) and 5.74% (inactive).
With `OCc1c[nH]c2ccccc12`, the max response was -2.51% (inactive).
For the molecule `O=C(c1ccccc1)c1ccccc1`, the max response is 29.2% (inactive) and -10.9% (inactive).
Same read-out and setting: to `CC(=O)OC/C=C(C)/C=C/C=C(C)/C=C/C1=C(C)CCCC1(C)C` belongs 0.429% (inactive).
Same read-out and setting: for `O=C(Oc1ccccc1)c1ccccc1O` the value was 0.088% (inactive) and -1.29% (inactive).
Turning to `CCN(CC)CCOc1ccc(/C(=C(\Cl)c2ccccc2)c2ccccc2)cc1`, the Potency was 39.8 µM (active).
As to `CCCCCCCCCCCCCCCC[n+]1ccccc1`, the max response is -34.1% (inactive).
Turning to `OCCOCCN1CCN(C(c2ccccc2)c2ccc(Cl)cc2)CC1` (stereo not given), the max response was -14.3% (inactive).
On the same count and under the same terms, to `Cc1ncc(CO)c(CO)c1O` belongs 7.42% (inactive).
As for `CCCCC(CC)COC(=O)c1ccccc1C(=O)O` (stereo not given), the max response was -7.29% (inactive) and -5.81% (inactive).
For the molecule `c1ccc2occc2c1`, the max response is 6.36% (inactive) and -5.03% (inactive).
For the molecule `Cc1ccc(O)cc1`, the max response was 9.57% (inactive).
As for `Brc1ccccc1-c1ccccc1`, the max response is -2.01% (inactive).
`Nc1ccc(O)cc1`: the max response is -4.53% (inactive).
